Source: PubChem
HepG2 viability: kills HepG2 cells in TGF-b inhibitor counter-screen; 410,000 compounds, 0.76% hits; HepG2 CAGA-GFP viability, ATP luminescence, 18 h; Potency, µM (doses to about 46.1 µM), usual class: cytotoxic
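CellTiter-Glo luminescence gave cytotoxicity after 18 hours at 37 degrees C. The cells were HepG2 CAGA-GFP in 1% FBS DMEM, stimulated with 500 pg/mL TGF-beta after compound addition. %Activity was normalised to no-cell wells (complete cell-killing) and DMSO (no toxicity), and curves were fitted and classified.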
ATXN viability: viability counter-screen for ATXN expression inhibitors. S2 cells (HEK-293 line with an ATXN2-luciferase reporter) viability, CellTiter-Fluor protease fluorescence, 24 h. Potency, µM (titrated, usually from 56.7 µM), usual class: cytotoxic. 400,000 compounds, 0.49% hits. AID 651635; further: nearly all actives have a fitted effect of over 40% in size
HT1080NT lethal: kills 2HG-producing HT-1080-NT fibrosarcoma cells | HT-1080-NT fibrosarcoma viability, CellTiter-Glo ATP luminescence, 48 h | Potency, µM (series often up to 46.1 µM), most hits filed as cytotoxic | 360,000 compounds, 1.6% hits;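 further: NT is the 2HG producing partner of a matched IDH1 knockdown line; nearly all actives have a fitted effect of over 55% in size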
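Viability of the 2HG-overproducing fibrosarcoma line after 48 hours of compound exposure at 37 degrees C was determined by luminescence with CellTiter-Glo, and concentration-effect curves were then fitted and categorized.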
HT1080 IDH1KD tx: HT-1080 IDH1 knockdown cell toxicity (counter line); 360,000 compounds, 2% hits; HT-1080 IDH1 knockdown viability, ATP luminescence, 48 h; Potency, µM (series often up to 46.1 µM), actives largely listed as cytotoxic
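In this qHTS, HT-1080 cells depleted of IDH1 are exposed for 48 h at 37 °C to compound titrations. Toxicity is scored from CellTiter-Glo luminescence, with DMSO as full viability and medium alone as none.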
ATXN2 expr inh: ATXN2 expression inhibition. HEK-293 ATXN2-luciferase reporter, luminescence, 24 h. Potency, µM (top dose mostly 57 µM), usual class: inhibitors. 360,000 compounds, 0.72% hits. AID 1745845; further: nearly all actives have a fitted effect of over 55% in size
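ATXN2-luciferase reporter cells (luciferase flanked by upstream and downstream ATXN2 gene portions) were treated 24 h at 37 °C with compounds at up to 57 uM. SteadyGlo luminescence gave expression; GF-AFC fluorescence gave viability.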
TGFb inhibitor: inhibitors of TGF-b signaling. HepG2 CAGA-GFP TGF-b/SMAD3 reporter, GFP fluorescence, 18 h; TGF-beta stimulated, 500 pg/mL final. Potency, µM (top dose mostly 46.1 µM), actives largely listed as inhibitors. 410,000 compounds, 1.2% hits; further: nearly all actives have a fitted effect of over 65% in size
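Inhibition was scored as loss of TGF-beta-induced (500 pg/mL final, 18 hours, 37 degrees C) GFP in HEPG2 cells carrying a CAGA-GFP reporter, in DMEM with 1% FBS. Well GFP was summed per cell; Activity was normalised to unstimulated and stimulated DMSO wells, then concentration-response fitting.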
Hits are given with their value; – = inactive; ? = inconclusive; · = no result given; [ ] = remark or other dose. Shown are actives, neighbours in structure and some others; about 3.8% of the full set was active somewhere. The call rests on the fitted dose curve; in most records, active means well fitted curve in the direction sought with a large enough effect; inconclusive means small, poorly fitted or top-dose-only effect, or another doubt; inactive means no such curve, though single readings can be large; an effect the other way counts as inactive or inconclusive.

SMILES | HepG2 viability | ATXN viability | HT1080NT lethal | HT1080 IDH1KD tx | ATXN2 expr inh | TGFb inhibitor
COc1ccc(/C=N/NC(=O)c2cccnc2)cc1COc1ccc([N+](=O)[O-])cc1 | – | – | ? | 6.51µM | ? | –
COc1ccccc1C(=O)Nc1ccnn1C1CCN(Cc2cn(C)c3ccccc23)CC1 | – | ? | ? | ? | · | 11µM
CCCCN(CC)CCNC(=O)C1CCCN(c2ncnc3onc(C)c23)C1 (stereo not drawn) | – | – | · | · | – | –
CNc1cc(C)nc(-n2nc(C)cc2C)n1 | – | ? | – | – | – | –
COc1ccccc1-c1cc(C(F)(F)F)nc(N2CCCCC2)n1 | – | – | – | – | – | –
O=C(NCCN1CCCCC1)c1ccc(Oc2cc(Cl)cc(Cl)c2)o1 | – | – | ? | 25.9µM | – | ?
Cc1cc(C)cc(-n2c(N)c(C(=O)Nc3c(C)n(C)n(-c4ccccc4)c3=O)c3nc4ccccc4nc32)c1 | – | – | – | ? | – | –
Cc1c(C(=O)NC(C)c2ccccc2)sc2ncnc(N(C)C3CCCCC3)c12 (stereo not drawn) | – | – | · | · | – | –
COc1ccc2ccccc2c1/C=N/Nc1ccc(Cl)c(C(=O)O)c1 | – | – | – | – | – | –
COc1ccc(C(=O)C2CCCN(Cc3cccn3-c3ccc(Cl)cn3)C2)c(OC)c1 (stereo not drawn) | – | – | 16µM | 18µM | –[11.3 µM] | ?
S=c1[nH]cnc2scc(-c3ccc(Br)cc3)c12 | – | – | 20.6µM | 13µM | ? | –
O=[N+]([O-])c1cc(Cl)ccc1N1CCCC1 | – | – | – | – | – | –
CCCCc1ccc(NC(=O)CSc2nc(=O)n(CCN(CC)CC)c3c2CCCC3)cc1 | – | · | ? | ? | ? | –
CCCOP(=O)(c1ccc(N(C)C)cc1)C(Nc1ccccc1)c1ccc(C)cc1 (stereo not drawn) | – | – | ? | 15µM | ? | ?
Cc1ccc2oc(C(=O)NCc3ncc(C)[nH]3)c(C)c2c1 | – | – | 18.4µM | 16.4µM | – | –
COC(=O)CSc1nnc(COc2cccc3ccccc23)o1 | – | – | – | – | – | –
Sc1oc(-c2ccccc2)cc1C=Nc1ccccc1 | – | ? | 7.9µM | 11µM | – | ?
Cc1ccc(-c2csc3nc[nH]c(=S)c23)cc1 | – | ? | ? | ? | – | –
Cc1nnc(N/N=C\c2ccc(-c3cccc(C(=O)O)c3)o2)n1N | 7.08µM | – | – | ? | ? | 10µM
CN(CCOc1ccc(Cl)c(Cl)c1)Cc1ccccc1 | – | – | – | – | – | –
COc1ccc(NC(=O)/C(Cl)=C(/Cl)S(=O)(=O)Cc2ccc(C)cc2)cn1 | 5.6µM | 8.9µM | 23µM | 8.2µM | 7.1µM | ?
FC(F)Oc1ccc(NC(=S)Nn2cnnc2)cc1 | – | – | – | – | ? | 16µM
COc1cccc(NC2=C(Cl)C(=O)OC2OC(=O)c2ccco2)c1 (stereo not drawn) | – | – | ? | – | – | –
O=C(N/N=C/c1ccc(-c2cccc(C(F)(F)F)c2)o1)c1ccccc1Br | – | ? | – | ? | – | 20µM
O=C(c1cccc(Cl)c1)n1nc(-c2ccco2)nc1NCc1cccs1 | – | – | · | · | – | –
SMILES | HepG2 viability | ATXN viability | HT1080NT lethal | HT1080 IDH1KD tx | ATXN2 expr inh | TGFb inhibitor
O=[N+]([O-])c1ccc(SNc2ccccc2)c([N+](=O)[O-])c1 | – | – | – | – | – | ?
Cc1ccc(S(=O)(=O)CCC(=O)c2cccc([N+](=O)[O-])c2)cc1 | – | ? | ? | 6.5µM | ? | 11µM
COc1ccc(CN2CCOc3ccc(CN4CCC(Oc5cccnc5)CC4)cc3C2)c(F)c1 | · | – | · | · | · | ·
Cc1ccc(-c2nnc(-c3ccccc3)c(-c3ccccc3)n2)cc1 | – | – | – | – | – | –
CC1CCc2c(sc3nnn(CC(=O)Nc4cccc(C(F)(F)F)c4)c(=O)c23)C1 (stereo not drawn) | – | – | · | · | – | ?
CC(=O)Nc1cc(N=Cc2ccc(O)cc2O)c(Cl)cc1Cl | – | ? | ? | 18µM | – | ?
O=C(Nc1ccccc1)Nc1cc(Cl)cc(Cl)c1 | – | ? | 16µM | 15µM | ? | 16µM
CCOc1ccccc1C(=O)N1CCN(c2cccc(Cl)c2)CC1 | – | – | 0.25µM | 0.11µM | – | ?
COc1cccc(/C=N/Nc2nc(Nc3ccccc3)nc(-n3nc(C)cc3C)n2)c1O | – | ? | 6.51µM | 7.31µM | ? | 1.58µM
COc1ccc(OCCN2CCC(C(=O)NC(c3ccc(Cl)cc3)c3ncccc3C)CC2)cc1 (stereo not drawn) | – | ? | ? | 21µM | ? | ?
Cc1cc(=O)oc2cc(OC(=O)c3ccco3)ccc12 | – | · | – | – | – | –
COc1cc(OC)c2c(-c3cccc(-c4ccc(OC)c(F)c4)c3)cc(=O)oc2c1 | – | – | ? | 0.65µM | – | ?
CCOc1ccc(Nc2cc(C)nc(-n3nc(C)cc3C)n2)cc1 | – | ? | ? | 0.411µM | – | ?
CC(=O)c1cccc(-c2ccnc3c2CC(C(=O)NCCC(F)(F)F)O3)c1 (stereo not drawn) | – | – | ? | 21µM | – | –
CCOc1ccc(CC(=O)Nc2c(C(=O)c3ccccc3)oc3ccc(Cl)cc23)cc1OCC | – | · | · | · | – | –
O=C(N/N=C/c1ccccn1)c1cccc([N+](=O)[O-])c1 | – | – | – | ? | ? | –
Cc1ccc2cc3cc(C(=O)N4CCN(c5ccccc5)CC4)sc3nc2c1 | – | – | · | · | – | –
CS(=O)(=O)c1ccc(CNC(=O)C2(C(F)(F)F)CC(CCCO)CCCO2)cc1 (stereo not drawn) | – | – | 1.6µM | 5.8µM | – | –
O=C(c1ccc(CS(=O)c2ccccc2Cl)o1)N1CCN(c2ccccn2)CC1 (stereo not drawn) | – | – | ? | 7.3µM | · | –
CCC(C)(C)n1nnnc1C(c1cc2cc(OC)ccc2[nH]c1=O)N1CCc2ccccc21 (stereo not drawn) | – | – | – | – | – | –
COc1ccc(NC(=O)Cn2ccn(-c3ccc(F)c(F)c3)c(=O)c2=O)cc1Cl | – | · | · | · | · | –
COc1ccc(OC)c(-c2cc(Cl)c3c(c2)CC(CNC(=O)C(C)N2CCOCC2)O3)c1 (stereo not drawn) | · | – | · | · | · | ·
Cc1ccc(C)c(Nc2nn3c(=O)c4ccc(C(=O)N(C)Cc5ccccc5)cc4nc3s2)c1 | – | · | · | · | · | ?
Cc1c(C(=O)N2CCCCC2c2cccnc2)sc2ncnc(NCc3cccs3)c12 (stereo not drawn) | · | – | · | · | · | ·
COc1ccccc1-c1cc(C(F)(F)F)nc(S(=O)(=O)CCCC(=O)Nc2cc(Br)ccc2O)n1 | – | – | · | · | – | –
